# Shown are actives, neighbours in structure and some others; about 9.4% of the full set was active somewhere.
# FLuc counter: qHTS profiling assay for firefly luciferase inhibitor/activator using purifed enzyme and Km concentrations of substrates (counterscreen for miR-21 project) | Luciferin 4-monooxygenase (Photinus pyralis), P08659 | Potency, µM (highest dose often 57.5 µM), inactives show top-dose activity change, negative = inhibition, actives largely listed as inhibitors | AID 588342, 2011 | 6.9% of 360,000 active | purified FLuc, Km substrates, luminescence inhibition;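 further: plate controls were vehicle for no effect and reference inhibitor for full effect; nearly all actives have a fitted effect of over 55% in size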
# Target sequence (P08659 whole entry, looked up): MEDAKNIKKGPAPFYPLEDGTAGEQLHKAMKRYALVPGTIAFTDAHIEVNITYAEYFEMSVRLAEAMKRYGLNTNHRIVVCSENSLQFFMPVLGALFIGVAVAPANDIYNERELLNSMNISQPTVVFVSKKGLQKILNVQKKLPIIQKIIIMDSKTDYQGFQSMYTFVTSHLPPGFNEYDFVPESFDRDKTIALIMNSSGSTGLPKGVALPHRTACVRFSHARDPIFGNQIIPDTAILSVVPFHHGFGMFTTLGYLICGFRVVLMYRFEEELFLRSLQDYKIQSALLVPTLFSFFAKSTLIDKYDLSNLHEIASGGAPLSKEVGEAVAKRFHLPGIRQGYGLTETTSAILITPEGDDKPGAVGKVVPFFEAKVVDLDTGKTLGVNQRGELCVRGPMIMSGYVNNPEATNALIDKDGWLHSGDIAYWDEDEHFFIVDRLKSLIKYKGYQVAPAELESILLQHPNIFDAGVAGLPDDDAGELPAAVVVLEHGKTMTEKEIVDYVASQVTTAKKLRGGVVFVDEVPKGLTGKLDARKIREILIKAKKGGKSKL
#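 Purified P. pyralis luciferase, 10 nM final, with Km-level 10 uM D-luciferin and 10 uM ATP in 50 mM Tris acetate pH 7.5, 10 mM Mg acetate, 0.01% Tween-20, 0.05% BSA; 6-point qHTS titration about 60 µM downward; luminescence read.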
# ELG1 DNA repair: qHTS screen for small molecules that inhibit ELG1-dependent DNA repair in human embryonic kidney (HEK293T) cells expressing luciferase-tagged ELG1. 2.3% of 330,000 active. AID 504467, 2011. HEK293T ELG1-luciferase reporter, luminescence, 16 h; DNA damage induced by 5-fluorouridine. Potency, µM (series often up to 46.1 µM), for the others: at the highest dose activity change, negative = inhibition, usual class: inhibitors; further: on the % scale 0 is the no-effect control and ±100 the full control effect; nearly all actives have a fitted effect of over 55% in size
#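 HEK293T cells expressing luciferase-tagged ELG1 (2,000/well) received 5-Fluorouridine plus compound or DMSO for 16 hr at 37 °C. Luciferase was read by ONE-Glo luminescence after 30 min at room temperature.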
# ELG1 genotoxic: qHTS screen for small molecules that induce genotoxicity in human embryonic kidney (HEK293T) cells expressing luciferase-tagged ELG1 | HEK293T ELG1-luciferase reporter, luminescence, 16 h | Potency, µM (top dose mostly 46 µM), inactives show at the top dose activity change, positive = activation, usual class: activators | 1.3% of 330,000 active | AID 504466, 2011; further: % of control where 0% means no effect; nearly all actives have a fitted effect of over 60% in size
#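 16 hr compound incubation (37 °C, 5% CO2) of HEK293T cells carrying luciferase-tagged ELG1; luciferase then measured by ONE-Glo luminescence after 30 min at RT.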
# SMN2 splice up: qHTS Assay for Enhancers of SMN2 Splice Variant Expression | AID 1458, 2008 | HEK293 SMN2-luciferase splicing reporter, luminescence, 30-36 h | 2.8% of 210,000 active | Potency, µM (series often up to 46.1 µM), without a hit: at the top dose activity change, positive = activation, actives largely listed as activators; further: % of control where 0% means no effect; nearly all actives have a fitted effect of over 55% in size
#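 HEK293 cells carry an SMN2 […]–luciferase reporter in which exon 7 inclusion puts luciferase in frame. Cells were plated 10-12 h before compound addition, then incubated 30-36 h at 37C. ONE-Glo luminescence was read; sodium butyrate at 4.5 mM final served as control.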
# NPC1 prom act: qHTS Assay for NPC1 Promoter Activators. Huh7 NPC1 promoter luciferase reporter, 24 h. Potency, µM (series often up to 9.22 µM), inactives show at the top dose activation, actives largely listed as activators. 2.4% of 320,000 active; further: % of control where 0% means no effect; nearly all actives have a fitted effect of over 60% in size
#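 Cells: Huh7 expressing luciferase under the NPC1 promoter, 1500/well. Seeded 2 h, compound added, incubated 24 h at 37 °C. Luciferase reagent, 10 min ambient, then luminescence.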
# Rab9 prom act: qHTS Assay for Rab9 Promoter Activators. Huh7 Rab9 promoter-luciferase reporter, luminescence, 24 h. Potency, µM (series often up to 9.22 µM), inactives show at the highest dose activation, negative = inhibition, actives largely listed as activators. 2.8% of 320,000 active; further: % of control where 0% means no effect; nearly all actives have a fitted effect of over 60% in size
#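 Huh7 cells stably carrying a Rab9 promoter-luciferase reporter, 1500 cells per well in OP-MEM I with 10% FBS, treated with compound 24 hours at 37C. Luciferase activity read by luminescence after 10 minutes with Amplite reagent.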
# * hit, by the source's call; ? = inconclusive; nt = no result shown; [ ] = another dose, or the depositor's remark. The call rests on the fitted dose curve; in most records, active means well fitted curve in the direction sought with a large enough effect; inconclusive means small, poorly fitted or top-dose-only effect, or another doubt; inactive means no such curve, though single readings can be large; an effect the other way counts as inactive or inconclusive. Potency means the concentration at half of the fitted maximal effect.
SMILES,FLuc counter,ELG1 DNA repair,ELG1 genotoxic,SMN2 splice up,NPC1 prom act,Rab9 prom act
Cc1cc(C)cc(-n2cnc3cc(C(=O)NCCc4ccccc4)ccc32)c1,-16.9%,nt,nt,nt,nt,nt
CC(C)(C)OC(=O)N1CCC[C@H]1C(=O)N/N=C/c1cccc2nccnc12,16.9µM*,-2.5%,1.7%,nt,-5.0%,0.3%
COc1cc(C)c(CC/C(C)=C/C=C/C(C)=O)c(C)c1C,nt,nt,nt,-6.4%,nt,nt
Nc1ccccc1C(=O)NNc1c2ccccc2nc2ccccc12,19µM*,?,5.4%,nt,3.0%,-6.8%
COc1cccc2cc(-c3nc(-c4ccccc4F)no3)c(=O)oc12,0.169µM*,nt,nt,nt,nt,nt
Cn1c(=O)n(C)c2cc(/C=C3/NC(=O)N(Cc4ccccc4)C3=O)ccc21,-0.3%,?,9.2µM*,7.3%,-0.5%,-5.7%
CN1CCN(C(=O)C2=C[C@@H](c3ccc4c(c3)OCO4)C[C@@H](OCc3ccc(CO)cc3)O2)CC1,3.1%,10.9%,1.8%,nt,-2.4%,-2.6%
O=C(O)CCc1ccc(-c2ccc(Cl)cc2)o1,15.1µM*,?,?,-2.9%,8.1%,1.5%
Cc1cnc(NC(=O)COc2ccc3c(c2)CCC3)s1,1.2µM*,?,0.651µM*,nt,0.562µM*,?
C/C=C\C(=O)Nc1cccc(C2=NOC3(C2)C[C@@H](C(N)=O)N(C(=O)COc2ccc(Cl)cc2)C3)c1 (some centres undefined),0.7%,-0.3%,1.8%,nt,-3.0%,-3.1%
Nc1nc(SCCc2ccccc2)c2[nH]cnc2n1,nt,nt,nt,-2.9%[9.22 µM],nt,nt
CC#CC(=O)N1CCCC(Cc2cccc(OC)c2)(C(=O)OCC)C1 (centres undefined),23.9µM*,?,16.0%,nt,?,?
Cc1nc(N2CCN(C(=O)c3ccco3)CC2)nc2c1C(=O)CCC2,0.757µM*,?,0.461µM*,nt,0.316µM*,0.1µM*
O=c1ccc(-c2ccccc2)nn1Cc1ccc(F)cc1,-16.7%,1.7%,0.0%,nt,0.4%,2.9%
N#C/C(=N\Nc1ccc(Cl)c(Cl)c1)C(=O)C1CC1,26.9µM*,?,7.7%,nt,?,?
O=C(CSc1nnc(-c2cccnc2)o1)Nc1ccccc1F,-0.8%,?,?,nt,3.16µM*,3.16µM*
COc1cccc(C(=O)Oc2c(CN3CCOCC3)cc(Cl)c3cccnc23)c1,3.5%,18.4µM*,-21.3%,-25.2%,-4.9%,-35.9%
COc1ccc(CCNC(=O)c2cnc3ccc(C)cn3c2=O)cc1,-3.1%,nt,nt,16.7%,nt,nt
CCc1ccc(C(=O)COC(=O)CNC(=O)Cc2ccccc2)cc1,16.9µM*,10.6%,2.9%,nt,2.5%,0.9%
Nc1nc2c(c(=O)[nH]1)CN(c1ccc(S(N)(=O)=O)cc1)CN2,nt,nt,nt,2.6%[9.22 µM],nt,nt
O=C(Nc1ccccn1)c1ccc2c(c1)S(=O)(=O)c1ccccc1C2=O,-17.9%,?,3.3%,26.0%,11.4%,5.5%
O=C(Nc1cccc([N+](=O)[O-])c1)c1ccncc1,0.9%,-10.0%,4.7%,-9.5%,-3.9%,-1.2%
CC1(C)CC(=O)C(N=Nc2ccc(Br)cc2)=C(O)C1,3.38µM*,1.0%,10.3µM*,nt,-1.8%,14.5%

# High-throughput results as filed in PubChem.
